This passage reports inhibition results from PubChem BioAssay AID2315 (National Center for Advancing Translational Sciences (NCATS), 2010).

The whole screen tested about 290,000 compounds, of which about 27,000 (9.3%) were called active. This is one part of a sample in which actives are shown more often than they occur. A number with no mark means an inactive call. Cut-off read from the data, not from the text of the source: active = inhibition mostly above about 28% (no sharp cut-off); inactive = mostly below about 43%.

This assay is described as follows: A qHTS for Small Molecule Inhibitors of Shiga Toxin. Note: 0% is about no effect. The settings on record: Vero cells, Shiga toxin protein synthesis inhibition reporter; at 38.7 µM, active compounds read high. For orientation: In qHTS, concentration-response curves come from the screen itself.
As to `Cc1ccc(NC(=S)NCCc2ccc(Cl)cc2)c(C)c1`, the inhibition (commonly the change of the read-out against control, counted positive when it falls) is 13.6%. For `O=C(Nc1ccc2c(c1)OCCO2)c1cnccn1`, the inhibition was 42.2%. `CN(C)C(=O)CCC(=O)N1CCCCC1C(=O)Nc1ccc(Oc2ccccc2F)cc1` (stereo unspecified): the inhibition is -6.54%. The result for `Cc1cccc([C@@H]2[C@@H]3C(=O)N(Cc4ccccc4)C(=O)[C@@H]3[C@]3(C)C(=O)N(c4ccc(Br)cc4)C(=O)N23)c1` reads 10.9%. The result for `O=C(NC(=S)Nc1ncccn1)c1ccccc1Br` reads 9.32%. The figure for `COc1cc2c(cc1OC)C(c1ccccc1Br)NC(=O)C2` (stereo unspecified) is -13.7%.

For the molecule `CN1CCN(S(=O)(=O)c2cccc(C(=O)Nc3cccc(S(N)(=O)=O)c3)c2)CC1`, the inhibition is 13.4%. The figure for `CC(C)NS(=O)(=O)c1ccc(NC(=O)c2cccnc2)cc1` is -10.5%. The figure for `CCCc1cc(=O)oc2cc(OCC(=O)Nc3ccc(CN4CCOCC4)cc3)c(Cl)cc12` is -1.59%; for `CC(C)CCNC(=O)c1ccc2c(Cl)c3c(nc2c1)CCC3` it is 70.3% (active). As to `COc1ccc(NC(=O)[C@H](NC(=O)[C@@H]2Cc3ccccc3CN2)c2ccccc2)cc1`, the inhibition was -2.7%.

As for `COc1ccc(C(=O)NC2CC2)cc1OC1CCN(Cc2ccc(SC)cc2)CC1`, the inhibition was -0.345%.

With `Cc1ccccc1C(=O)N1CCC(C(=O)Nc2ccc(S(=O)(=O)N(C)C(C)C)cc2)CC1`, the inhibition was 24.6%. Take `COc1ccc(C(=O)OCC(=O)NCCCc2ccccc2)cc1OC`: the inhibition is -3.51%. The result for `CC(=O)c1ccc(OCCN2CCOCC2)cc1` reads 32.1%. The figure for `O=c1o[nH]c(-c2ccccc2)c1N=Nc1c(F)cccc1Cl` is -2.82%; for `COC(=O)c1ccccc1NC(=O)C1CCN(C(=O)N2CCOc3ccccc32)CC1` it is 8.07%; for `c1ccc(CSCCc2ccncc2)cc1` it is -5.65%. The figure for `O=[N+]([O-])C(=c1ccc2c(c1)N1C3=C(CCCC3)CC3CCCCC31N=2)[N+](=O)[O-]` (stereo unspecified) is 27.4%; for `Cc1ccnc(NC(=O)CCNS(=O)(=O)c2ccc(C)c(C)c2)c1` it is 75.2% (active); for `COCCCNS(=O)(=O)c1cccc(S(=O)(=O)c2cccc(S(=O)(=O)NCCCOC)c2)c1` it is -4.92%.

For `COc1ccc(N2CCN(S(=O)(=O)c3ccc4c(c3)N(C(C)=O)CCO4)CC2)cc1`, the inhibition is -9.48%. The result for `CCc1cccc(CC)c1NC(=S)NCc1ccc2[nH]c(C)cc2c1` reads -9.97%; that for `Cc1[nH]c2ccccc2c1SCC(=O)Nc1nccs1`, 63.6% (active). The figure for `O=C(c1cc2ccccc2s1)N1CCN(c2ccccn2)CC1` is 9.52%.

As to `COc1ccccc1C(=O)Oc1ccc(N2C(=O)CCC2=O)cc1`, the inhibition is -6.4%. `COC(=O)c1ccccc1NC(=O)Cc1ccccc1OC`: the inhibition is 0.83%. The result for `O=C(Nc1ccc(C2CC2(Cl)Cl)cc1)c1cccc([N+](=O)[O-])c1` (stereo unspecified) reads 76.3% (active). The figure for `COc1cc(/C=C/C(=O)O)cc(S(=O)(=O)Nc2ccccc2C(=O)NCCc2ccccc2)c1OC` is 55.3%; for `Cc1ccc(OCC(=O)Nc2ccc(N3CCN(C(=O)c4ccco4)CC3)cc2)c(C)c1` it is -6.09%; for `CCN(CC)c1ccc(/C=N/NC(=O)c2cnccn2)c(O)c1` it is 62.2% (active). Regarding `COc1cccc(NC(=O)C2CCCN(c3ncnc4c3nc3n4CCCCC3)C2)c1` (stereo unspecified), the inhibition was -3.78%. The result for `CC(C)c1ccc(NC(=S)NC2CC3C=CC2C3)cc1` (stereo unspecified) reads 81.8% (active). The figure for `COc1ccccc1Nc1nc(N)nc(CSC(=S)N2CCOCC2)n1` is 68.3%; for `COc1ccc(N2CCN(C(=O)c3ccccc3NC(=O)C3=C(C)OCCS3)CC2)cc1` it is -21.3%. For `C/C(=N\OCC(=O)Nc1ccc(Br)cc1)c1cccs1`, the inhibition was 40.3%. The result for `C/C(CC(=O)NCc1ccc(Cl)cc1)=N\NC(=O)COc1ccc(C)cc1Br` reads 2.05%.

As for `COC(=O)c1ccc(C(=O)NC2CC(C)(C)Cc3c2cnn3-c2ccc(F)cc2)nc1` (stereo unspecified), the inhibition was 19.8%. The result for `COc1cc2ccccc2cc1C(=O)N(CCN(C)C)c1nc2c(F)cccc2s1` reads -10.4%; that for `CC(=O)c1ccc(NC(=O)CCc2nnc3ccc(NCc4ccco4)nn23)cc1`, 49.7% (active); that for `COc1cccc2cc(/C(C)=N/NC(=O)c3ccco3)oc12`, 32.4%. The result for `CC(C)n1c(COc2ccccc2)nc2ccccc21` reads -5.6%.

As for `O=C(CCCO)N/N=C/c1cc(Br)ccc1O`, the inhibition was 13.6%. As for `CC(C)CNC(=O)C(=O)Nc1ccc(N(C)C)cc1`, the inhibition is 55.1% (active). For `CCOc1ccc(OCC(=O)Nc2c3c(nn2C(C)(C)C)CS(=O)(=O)C3)cc1`, the inhibition is -5.61%. The result for `Cn1c(COc2ccc(Cl)cc2)nc2ccccc2c1=O` reads 46% (active). With `CNC(=O)[C@]1(C(F)(F)F)C[C@H](CCc2ccccc2)CCCO1`, the inhibition is 32.4%. The result for `Cc1cc(=O)[nH]c2nnnn12` reads -3.63%; that for `COc1cc([N+](=O)[O-])cc([N+](=O)[O-])c1NC(=O)N1CCOCC1`, -11.6%. The result for `Oc1ccccc1C1=NN(c2ccccc2)C(c2ccccc2)C1` (stereo unspecified) reads 55.6% (active); that for `CSc1nc2ccc(NC(=O)c3c(F)cccc3F)cc2s1`, 90.3% (active). Regarding `Cc1ccc(-c2csc(N(Cc3ccco3)C(=O)c3cccs3)n2)cc1`, the inhibition was 18.8%. The figure for `Cc1ccc2c(c1)C1CN(C)CCC1N2C(=S)Nc1ccc(Cl)cc1Cl` (stereo unspecified) is 14.7%; for `CNC(=S)N/N=C/c1cn(Cc2ccc(C)cc2)c2ccccc12` it is 21.9%; for `CC1CCN(CC(=O)Nc2nccs2)CC1` it is -4.28%. For `Cc1ccc(S(=O)(=O)N2CCN(C(=O)COC(=O)c3c(C)noc3C)CC2)c(C)c1`, the inhibition is -4.13%. The figure for `Cc1ccccc1N1CCN(CC(=O)NCc2ccc(Cl)cc2)CC1` is -5.06%; for `Cc1ccc(C(C(=O)NCC2CCCO2)N(C(=O)c2snc(C(N)=O)c2N)c2ccc(C(C)C)cc2)o1` (stereo unspecified) it is 3.97%. The result for `O=c1onc(-c2c(F)cccc2F)n1-c1ccccc1Cl` reads -3.28%. The result for `COC(=O)C1(C)NC(c2ccccc2OC)C2C(=O)N(c3ccccc3)C(=O)C21` (stereo unspecified) reads -11.2%; that for `O=C(NCCN1CCOCC1)/C(=C/c1ccc(F)cc1)NC(=O)c1ccccc1`, -6.87%; that for `O=C(NCc1ccco1)c1nn2cccnc2c1Cl`, 18.5%. `C/C(=N\NC(=O)c1ccccc1C)c1ccc(N2CCOCC2)cc1`: the inhibition is 40.6%. The figure for `COc1ccccc1CNC(=O)C1CCN(S(=O)(=O)c2ccc3c(c2)CC(C)N3C(=O)C2CC2)CC1` (stereo unspecified) is -10.2%; for `CSc1ccccc1NC(=O)c1cc(Cl)sc1Cl` it is 25.1%; for `CCc1ccc(-c2cc(C)no2)cc1S(=O)(=O)NCCc1ccc(S(N)(=O)=O)cc1` it is -11%.

For `O=C(C1=C(O)C(=O)N(CCOCCO)C1c1ccccn1)c1cccs1` (stereo unspecified), the inhibition was 29.3% (active). The figure for `N#CC1=C(N)Oc2c(c(=O)oc3ccccc23)C1c1ccccc1OC(=O)c1cccs1` (stereo unspecified) is -8.1%. The figure for `Cc1cc(C(=O)N/N=C/c2ccc(O)c([N+](=O)[O-])c2)c(C)n1-c1ccc(F)cc1` is 0% (active); for `Nc1ccc(S(=O)(=O)Nc2nccc(/C=C/c3ccc(Br)s3)n2)cc1` it is 2.79%; for `O=C(NCCCN1CCOCC1)c1cc2c(s1)CCC2` it is 33%. For `COc1ccccc1N1CCN(C(=O)c2cc(=O)c3cc(C)ccc3o2)CC1`, the inhibition is 19.1%.

As to `CCNS(=O)(=O)c1ccc(CCC(=O)N2CCN(c3ccc(OC)cc3)CC2)cc1`, the inhibition is 13.1%.

On to `Cc1cc2oc(=O)cc(CN3CCN(Cc4ccccc4)CC3)c2cc1C`, for which the inhibition was -3.23%.

Consider `Cc1cc(O)ccc1-c1cnc2ccccc2n1`, for which the inhibition was 99.9% (active).

`O=C(N/N=C/c1ccc(OCc2ccccc2)cc1)c1ccc(O)cc1`: the inhibition was 51.1%. The figure for `O=C1CSC(=S)N1c1ccc(Cl)c(Cl)c1` is 24.6%. As for `C/C(=N\NC(=O)Cc1ccccc1[N+](=O)[O-])c1cccnc1`, the inhibition is -10.2%. The result for `CCOC(=O)/C(C#N)=C\c1c(C)cc(C)c(COC(C)=O)c1C` reads 30.8% (active). The result for `COc1ccc(-c2c3c(=O)n(C)c(=O)n(C)c3cn2-c2cccc(OC)c2)cc1` reads 4.73%. The result for `COc1cccc(C(=O)NNC(=O)c2ccccc2Br)c1` reads -5.95%. Turning to `Fc1ccc(-c2ccc(NCCN3CCOCC3)nn2)cc1`, the inhibition was 51.7% (active). The figure for `C[C@H](NC(=O)NCCc1ccccc1)C(=O)O` is 8.98%; for `COc1ccc(Cc2nc(-c3ccccn3)no2)cc1OC` it is 56.5% (active); for `Cc1cc(C(=O)COC(=O)CNC(=O)c2ccc(F)cc2)c(C)n1Cc1ccco1` it is 109% (active). As to `COc1ccc(C(=O)NC2CC2)cc1OC1CCN(Cc2cnn(C)c2)CC1`, the inhibition is 14.2%. The figure for `Cc1cccnc1CCNC(=O)C1CCC(=O)N(Cc2cccc(F)c2)C1` (stereo unspecified) is -6.16%. On to `CCCc1ccc(OCC(O)CN2CCN(CCO)CC2)cc1` (stereo unspecified), for which the inhibition is -3.37%. The result for `O=C(Nc1cccc(F)c1)NC1CCCc2ccccc21` (stereo unspecified) reads -2.03%; that for `NS(=O)(=O)c1ccc(Nc2nc(-c3ccccc3)cs2)cc1`, 17.7%. For the molecule `CCC(C)Sc1nc2c(cnn2-c2ccc(F)cc2)c(=O)[nH]1` (stereo unspecified), the inhibition was -5.58%. The result for `CCOC(=O)c1c(-c2ccc(-c3ccccc3)cc2)csc1NC(=O)CCC(=O)O` reads -3.4%. The result for `O=C(O)c1ccccc1CSc1nc2ccccc2s1` reads 70.7% (active). The figure for `O=C(Nc1cccc(S(=O)(=O)Nc2ccc(Cl)cc2)c1)c1ccc2c(c1)OCCO2` is 11.3%. On to `C=CCOc1cccc(CNCc2cccnc2)c1`, for which the inhibition is 29%. The figure for `CC(=O)N(Cc1cc(=O)[nH]c2ccccc12)c1ccc(C)cc1C` is -8.12%.
